CF NFkB inh – inhibitors of PAF-induced NF-kB signaling, primary screen, cell-based, GFP fluorescence, uHTS. KKLEB NF-kB-GFP reporter, GFP fluorescence overnight. inhibition, % at 5 µM. hit rate 0.86% among 360,000. AID 588850, 2011;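 active means at least 50% inhibition at 5 µM, scaled per plate between neutral and stimulator controls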;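 further: PAF is a Pseudomonas aeruginosa culture filtrate used as stimulus; plate controls were PAF-stimulated DMSO wells for no effect and unstimulated DMSO wells for full effect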
KKLEB tox – cytotoxicity in KKLEB CF airway cells, primary screen, cytotoxicity control for CF NF-kB inhibitor project, cell-based, uHTS, fluorescence assay plates. activity change (cytotoxicity), % at 5 µM. AID 602141, 2011. hit rate 0.36% among 360,000. KKLEB CF airway cells viability, ATPlite luminescence, overnight; stronger effect = lower value; cells stimulated with P. aeruginosa culture filtrate;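 active means corrected activity change at or below -50% at 5 µM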
Peg3 prom inh – Peg3 promoter-driven luciferase inhibitors, primary screen, cell-based, HeLa, luciferase luminescence | HeLa PEG-Prom luciferase reporter, overnight | inhibition, % at 20 µM | hit rate 1.7% among 360,000;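 active means inhibition of at least 50% at 20 µM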
HIF-2a block – HIF-2a reporter inhibitors, primary screen, luminescence, 786-0 RCC cells; 786-0 RCC cells HIF-2a reporter, luciferase luminescence, overnight; inhibition, % at 18.8 µM; hit rate 0.72% among 360,000; AID 624352, 2012;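 active means inhibition of the luminescence signal of 40% or more relative to plate controls, in a single-dose primary screen at 18.75 µM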
TWEAK-Fn14 inh – inhibitors of TWEAK-Fn14 signaling, primary screen, luciferase reporter cells, uHTS; TWEAK-stimulated Fn14 reporter cells, luciferase luminescence, 8 h; inhibition, % at 10 µM; hit rate 2% among 360,000; AID 1159606, 2016; in the data active means inhibition above about 50%
TROY signal inh – inhibitors of TROY-driven NF-kB signaling, primary screen, Q293 LMP1-TROYcd cells, NF-kB luciferase, uHTS; hit rate 0.98% among 360,000; inhibition, % at 10 µM; Q293 LMP1-TROYcd NF-kB luciferase reporter, 4 h; AID 1347056, 2019;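 active means compounds whose plate-normalised and pattern-corrected inhibition of the luciferase reporter signal at the single screening dose is 50% or more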
The depositor's hits bear a star; . = no result given. Compounds with a hit are over-represented: about 4% of the library has one in this group of screens.

SMILES	CF NFkB inh	KKLEB tox	Peg3 prom inh	HIF-2a block	TWEAK-Fn14 inh	TROY signal inh
O=[N+]([O-])c1ccc2[nH]cc(S(=O)(=O)N3CCN(c4cccc(Cl)c4)CC3)c2c1	13	1	60*	7	18	39
CC[n+]1c(/C=C2\Sc3ccccc3N2C)ccc2cccc(C)c21	-248	-18	114*	79*	85*	64*
Cc1cccc(/C=N/NC(=O)C(C)Nc2cccc3ccccc23)n1 (stereo not drawn)	-14	8	-17	-27	13	-3
COC(=O)c1cccc(NC(=O)c2cc3ccccc3o2)c1	-49	-5	-151	-26	102*	69*
CC(=O)OCC(=O)C1(O)CCC2C3CCC4=CC(=O)C=CC4(C)C3(F)C(O)CC21C (stereo not drawn)	73*	18	-12	17	-6	37
NC(CCc1ccccc1)c1csc(NC(=O)Nc2cccc(Cl)c2)n1 (stereo not drawn)	28	-18	89*	14	7	3
COc1ccc(NC(=O)C(c2ccccc2)N2CCN(c3ccccn3)CC2)cc1Cl (stereo not drawn)	-6	6	-5	-3	-9	0
Fc1ccc(NC(=S)Nc2cccc3ccccc23)cc1	-15	9	-214	-207	31	45
O=c1cc(NCCCO)c2ccccc2o1	-13	13	5	16	11	-2
Cc1ccc(O)c(C2=Nc3ccccc3C2(C)C)c1	7	-10	-191	-194	-14	-47
COc1ccc(/C=C2\CCC(C3CCCC3)C2=O)cc1 (stereo not drawn)	7	-1	-308	-248	49	27
COc1ccc(/C=N/N=C/c2ccc(OC)c(OC)c2)cc1OC	-7	2	9	1	-13	-7
Cc1ccc(C(=O)C[n+]2cccc3ccccc32)cc1	-4	-2	-154	-21	32	50*
CCOC(=O)C1CCN(c2c(NCc3ccc(C(=O)N(C)Cc4ccccc4)cc3)c(=O)c2=O)CC1	-5	10	7	20	-4	-7
O=C(Nc1nc2c(s1)C(=O)CCC2)c1ccccc1	-11	8	-155	-155	42	15
CCS(=O)(=O)N1Cc2ccccc2CC1C(=O)Nc1nc2ccccc2s1 (stereo not drawn)	-32	-8	-146	-46	81*	70*
Cc1ccc(OCCN2CCNCC2)c([N+](=O)[O-])c1	-17	-8	-6	-62	0	-24
Cc1cc(C(=O)OCC(=O)NC2CCCC(C)C2C)c(C)o1 (stereo not drawn)	22	-32	-5	-1	7	14
O=C(CN(c1ccc(Cl)cc1)S(=O)(=O)c1ccc(Cl)c([N+](=O)[O-])c1)NCCc1ccc(F)cc1	-5	-3	95*	28	-1	-11
CCc1ccc(C(=O)/C=C/c2cnn(C)c2C)s1	-18	10	-161	-201	60*	67*
Cc1ccc(NN2C(=O)C=C(c3ccc(Cl)cc3)C2=O)cc1	37	-11	105*	4	-27	-37
Cc1cc(C)nc(/N=C(\N)Nc2ccc(OCCC(C)C)cc2)n1	-6	1	107*	3	-12	28
Cc1ccc(-c2nsc3c(N4CCC(C(N)=O)CC4)ncnc23)cc1	-9	-19	-141	-133	59*	45
O=C1C(=O)N(CCS(=O)(=O)c2ccccc2)c2ccc(Cl)cc21	0	-8	64*	7	-1	3
CCOC(=O)c1oc2nc(C(C)C)c3c(c2c1N)CCC3	-4	8	-6	0	-4	4
SMILES	CF NFkB inh	KKLEB tox	Peg3 prom inh	HIF-2a block	TWEAK-Fn14 inh	TROY signal inh
COc1ccc(Cc2c(C(C)(C)C)nc3ccc(Br)cn23)c(C)c1	7	2	-13	-24	2	93*
COc1cccc2oc3ccc(C#CC4(N)CCCCC4)cc3c(=O)c12	-23	-21	60*	-167	38	49
CCOC(=O)C1(Cc2ccc(OC)cc2)CCN(C(=O)c2csc(C)n2)CC1	-5	-3	-19	-30	-4	-15
Cc1nc2c(-c3ccc(Cl)cc3)cnn2c(N)c1-c1ccc(F)cc1	8	-24	44	10	95*	80*
CCN(CC)CCCNC(=O)c1[nH]c2ccccc2c1Sc1ccc(Cl)cc1	9	-25	65*	23	-8	7
COc1cc(CNCCc2ccccc2)cc(Cl)c1OCc1ccccc1	14	-9	90*	16	-18	7
CCn1cc(CNCc2cn(C)nc2-c2ccc(C3CCCCC3)cc2)cn1	-5	8	68*	2	-32	2
Cc1sc2ncn(CC(=O)NCC3COc4ccccc4O3)c(=O)c2c1S(=O)(=O)N1CCOCC1 (stereo not drawn)	11	5	22	14	0	1
CC(Nc1ccc2c(c1)OCCO2)C(=O)Nc1ccc2c(c1)OCO2 (stereo not drawn)	-14	-2	3	3	59*	50*
Oc1cccc(C=Nc2cccc3ccccc23)c1O	-6	1	6	14	101*	61*
COc1cccc(C=Nc2ccc(N3CCOCC3)cc2)c1O	5	4	9	11	7	11
Cc1cc(C(=O)COC(=O)c2cccc(O)c2)c(C)n1C1CC1	-9	0	-89	-122	54*	-10
CCOc1ccc(NC(=O)c2ccc3c(=O)n(-c4ccc(OC)cc4OC)c(=S)[nH]c3c2)cc1	-1	-16	16	29	-7	1
COc1ccc(C2NCCc3c2[nH]c2ccccc32)cc1CSc1nc2ccccc2s1 (stereo not drawn)	16	-23	92*	-18	-17	0
O=C(CCl)NC(Cc1ccccc1)c1ccccc1 (stereo not drawn)	13	-19	42	27	53*	-23
COc1cc(CCC(=O)OCC(=O)NC(=O)c2ccc(Cl)cc2)cc(OC)c1OC	9	-1	-5	6	2	16
Cn1ccnc1SCC(=O)NC12CC3CC(CC(C3)C1)C2	4	-2	5	7	6	-4
CCN1N=C(c2ccccc2)Cn2c1nc1ccccc12	-17	3	-18	-57	4	4
CCN(CC)CCn1c(NS(=O)(=O)c2ccc(C)cc2)nc2ccccc21	9	-13	-10	-8	5	10
